# Assay results published in PubChem BioAssay (NCATS).
# Records with an inconclusive call do not appear. A call without a number means that no potency is given here. Calls of active or inactive are those of the source. Unless noted, calls follow the shape of the dose curve; as a rule, active = well fitted curve in the direction sought with a large enough effect; inconclusive = small, poorly fitted or top-dose-only effect, or another doubt; inactive = no such curve, though single readings can be large; an effect the other way counts as inactive or inconclusive.
# Experiments:
# [1] = AP1 Signaling Pathway (AID 357; active = well fitted curve in either direction with a large enough effect, not every such curve was filed as active); settings: ME-180 AP-1-bla reporter, EGF-induced, beta-lactamase ratio, 5 h; at 38 µM (top of the series)
# How it was run: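 ME-180 cells with beta-lactamase reporter under AP-1 response element, stimulated with EC50 EGF; compounds tested in titration series, 5 h at 37 °C. CCF4 substrate added 2.5 h at room temperature; 460/530 nm emission ratio gave %activity and AC50.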
# [2] = biological target: Cytochrome P450 1A2 (Homo sapiens) (UniProt P05177); experiment: p450-cyp1a2 (AID 410; calls by dose curve)
# Sequence of Cytochrome P450 1A2 (Homo sapiens) (P05177 whole entry, looked up): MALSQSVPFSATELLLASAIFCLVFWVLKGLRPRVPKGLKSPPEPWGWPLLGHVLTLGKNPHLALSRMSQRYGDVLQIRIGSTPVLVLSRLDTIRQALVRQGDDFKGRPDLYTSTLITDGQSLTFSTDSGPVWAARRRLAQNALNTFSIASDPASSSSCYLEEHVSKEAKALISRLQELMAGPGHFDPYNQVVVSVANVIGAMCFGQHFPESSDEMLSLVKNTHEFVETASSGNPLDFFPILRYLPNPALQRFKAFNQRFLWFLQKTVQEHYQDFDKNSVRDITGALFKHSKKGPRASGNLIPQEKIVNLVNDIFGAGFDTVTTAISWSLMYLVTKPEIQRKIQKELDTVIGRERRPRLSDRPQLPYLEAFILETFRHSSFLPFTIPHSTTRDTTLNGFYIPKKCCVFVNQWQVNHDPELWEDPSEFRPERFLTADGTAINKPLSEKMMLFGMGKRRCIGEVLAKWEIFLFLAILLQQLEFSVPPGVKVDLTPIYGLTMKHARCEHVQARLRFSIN
# How it was run: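 Luminescent readout of luciferin formed from Luciferin-ME by human CYP1A2; data normalized against complete inhibition by 57 uM furafylline. Enzyme 20nM, substrate 100uM at Km, 100mM KPO4 buffer, 60 min reaction at room temperature.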
# [3] = NFAT Signaling Pathway (AID 444; active = well fitted curve in either direction with a large enough effect, not every such curve was filed as active;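 also: carbachol stimulus at about its EC50 of 1 µM final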); settings: Jurkat NFAT-bla M1, carbachol, beta-lactamase ratio, 5 h; at 38 µM (top of the series)
# How it was run: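 Read-out: CCF4 FRET ratio (460 nm/530 nm) after 1 h RT dye loading, used for %activity and AC50 from titration series. Cells: Jurkat NFAT-β-lactamase/M1 line, treated with compound plus 1 uM carbachol for 5 h, 37 °C.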
# [4] = biological target: Glucocorticoid receptor (Homo sapiens) (UniProt P04150); experiment: GR-GFP Redistribution (AID 450;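 active = compounds whose dose series gives a full or clear partial fitted curve of increased nuclear translocation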; also: potency is read from the fitted curve at half-maximal effect); settings: U2OS GR-GFP nuclear translocation, laser cytometry, 2 h
# Sequence of Glucocorticoid receptor (Homo sapiens) (P04150 whole entry, looked up, the tested form may be a part): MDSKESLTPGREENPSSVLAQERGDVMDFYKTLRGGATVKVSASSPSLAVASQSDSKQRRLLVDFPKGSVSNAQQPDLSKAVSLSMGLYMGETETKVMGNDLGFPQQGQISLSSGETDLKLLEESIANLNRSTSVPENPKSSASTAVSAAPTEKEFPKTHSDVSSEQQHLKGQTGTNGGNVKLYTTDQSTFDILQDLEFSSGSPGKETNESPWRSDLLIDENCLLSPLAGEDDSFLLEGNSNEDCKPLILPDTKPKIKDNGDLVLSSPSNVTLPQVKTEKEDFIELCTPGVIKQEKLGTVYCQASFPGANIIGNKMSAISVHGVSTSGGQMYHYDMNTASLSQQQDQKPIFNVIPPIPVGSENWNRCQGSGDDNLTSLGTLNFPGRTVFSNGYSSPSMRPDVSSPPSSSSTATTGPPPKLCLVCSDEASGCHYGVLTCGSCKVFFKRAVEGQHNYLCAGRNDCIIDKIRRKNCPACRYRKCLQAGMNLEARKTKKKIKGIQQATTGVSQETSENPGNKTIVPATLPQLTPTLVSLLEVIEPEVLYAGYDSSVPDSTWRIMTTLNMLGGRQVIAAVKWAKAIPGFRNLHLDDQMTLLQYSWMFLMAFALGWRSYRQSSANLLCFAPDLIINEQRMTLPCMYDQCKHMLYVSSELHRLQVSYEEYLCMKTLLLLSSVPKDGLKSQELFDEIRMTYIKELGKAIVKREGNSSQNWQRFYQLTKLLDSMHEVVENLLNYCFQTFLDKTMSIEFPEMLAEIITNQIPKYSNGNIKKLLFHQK
# [5] = biological target: Glucocorticoid receptor (Homo sapiens) (UniProt P04150); experiment: GR-EFC Redistribution (AID 451; calls by dose curve; also: potency is read from the fitted curve at half-maximal effect); settings: CHO-K1 GR-EFC translocation, beta-gal luminescence, 2 h
# How it was run: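 Translocation of GR-ED fusion to nuclear EA restores b-gal, read by luminescence after 1 h room-temperature detection. Engineered CHO-K1 biosensor cells, 1,000/well, exposed 2 h at 37 C to titrations up to 46 uM final.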
# [6] = biological target: Mitogen-activated protein kinase 10 (Mus musculus) (UniProt Q61831); experiment: JNK3 AlphaScreen Assay (AID 530; active = well fitted curve in either direction with a large enough effect, not every such curve was filed as active;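 also: kinase came from lysate of stimulated human HepG2 cells; signal reports phosphorylation of biotinylated GST-cJun 1-79 at Ser73 with 10 µM ATP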)
# How it was run: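 Compound titrations were preincubated 15 minutes at room temperature with substrate, antibody and pre-activated JNK3-containing HepG2 lysate. Reactions were started with 10 uM ATP and stopped with EDTA-containing bead buffer for AlphaScreen detection.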
# [7] = biological target: 3',5'-cyclic-AMP phosphodiesterase 4B (Homo sapiens) (UniProt Q07343); experiment: qHTS Assay for Inhibitors of PDE-IV (AID 607; active = well fitted activation curve with a large enough effect in the main read-out, with a control signal flat, not every such curve was filed as active)
# How it was run: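 ACTOne HEK293 cells carry a modified cAMP-gated CNG channel and express endogenous PDE4; plated 1000 cells/well, compounds up to 22.9 uM final. Membrane-potential dye fluorescence (ex 535/em 590) was read; parental cells received 10 uM forskolin + 100 uM RO 20-1724.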
# [8] = biological target: Guanine nucleotide-binding protein G(i) subunit alpha-1 (Homo sapiens) (UniProt P63096); experiment: qHTS Assay for Inhibitors of RGS12 GoLoco Motif Activity (Green Fluorophore) (AID 879);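 also: negative values mean loss of peptide binding seen as reduced polarization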
# How it was run: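 Fluorescence polarization assay: 50 nM Gαi1 with 10 nM FITC-labeled RGS12 GoLoco peptide in 10 mM Tris pH 7.5, 150 mM NaCl, 0.1 mM GDP, 0.05% NP40, 10 min at room temperature with compound.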
# [9] = qHTS Assay for Identification of Small Molecule Agonists for Thrombopoietin (TPO) Signaling Pathway (AID 917)
# How it was run: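 IL-3-dependent murine pro-B Ba/F3 cells, stably transfected with human TPO receptor and GpIIb-promoter luciferase, are incubated 24 hrs at 37 C with test compound and 26 pM TPO; luciferase signal is read after 10 min at room temperature.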
# [10] = biological target: Muscarinic acetylcholine receptor M1 (Rattus norvegicus) (UniProt P08482); experiment: qHTS Assay for Antagonists of Acetylcholine Muscarinic M1 Receptor: Measurement of IP-One Response (AID 944); also: nearly all actives have a fitted effect of over 75% in size
# How it was run: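 M1-CHO (rat), 2000 cells/well, overnight recovery; cpd 10 min; carbachol EC80 (200 nM), 30 min, HEPES buffer + 50 mM LiCl pH 7.4; IP-One HTRF, Ex 337, Em 620/665 nm.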
# [11] = biological target: Pyruvate kinase (Leishmania mexicana) (UniProt Q27686); experiment: qHTS Validation Assay for Inhibitors of Leishmania Mexicana Pyruvate Kinase (AID 945)
# Sequence of Pyruvate kinase (Leishmania mexicana) (Q27686 2-499 E452W): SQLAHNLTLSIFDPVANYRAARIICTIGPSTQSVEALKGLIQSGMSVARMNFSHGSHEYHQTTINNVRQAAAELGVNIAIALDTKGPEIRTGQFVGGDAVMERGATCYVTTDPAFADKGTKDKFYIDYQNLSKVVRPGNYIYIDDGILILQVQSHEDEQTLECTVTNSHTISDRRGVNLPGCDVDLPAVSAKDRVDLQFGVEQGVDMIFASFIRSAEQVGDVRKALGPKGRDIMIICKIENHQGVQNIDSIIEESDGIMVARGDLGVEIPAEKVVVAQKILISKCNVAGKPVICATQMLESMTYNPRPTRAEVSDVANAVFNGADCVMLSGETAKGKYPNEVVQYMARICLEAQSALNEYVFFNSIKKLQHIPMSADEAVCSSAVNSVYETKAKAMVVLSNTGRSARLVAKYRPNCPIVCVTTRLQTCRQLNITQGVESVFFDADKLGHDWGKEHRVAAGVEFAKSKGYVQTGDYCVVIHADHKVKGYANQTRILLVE
# How it was run: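 Read-out: luminescence from PKLight stop/detection reagent, data normalized to DMSO. Reaction: 0.2 nM E451W LmPYK, 0.5 mM PEP, 0.1 mM ADP, pH 7.2, 1 h room temperature.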
# [12] = biological target: Pyruvate kinase PKM (Homo sapiens) (UniProt P14618); experiment: qHTS Assay for Activators of Human Muscle Pyruvate Kinase (AID 954; active = well fitted curve in the direction sought with a large enough effect, not every such curve was filed as active)
# How it was run: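 Luminescence from a luciferase ATP-detection/stop reagent reported PKM2 activity. Reactions contained 0.1 nM purified human enzyme, 0.5 mM PEP, 0.1 mM ADP and 7 mM MgCl2 at pH 7.2, run 1 h at RT.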
# [13] = biological target: Alpha-galactosidase A (Homo sapiens) (UniProt P06280); experiment: Counterscreen for Glucocerebrosidase Inhibitors: qHTS Assay for Human alpha-Galactosidase at pH 4.5 (AID 992)
# How it was run: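 Enzyme at 2 nM final was combined with compound (0.7 nM to 77 uM) and 80 uM 4-methylumbelliferyl alpha-D-galactopyranoside in 50 mM citric acid, 0.005% Tween-20, pH 4.5. After 20 min at room temperature, fluorescence was read (Ex 365/Em 440 nm); AC50 came from Hill fits.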
# [14] = biological target: alpha-glucosidase (Oryza sativa, rice) (UniProt Q653V4); experiment: Counterscreen for Glucocerebrosidase Inhibitors: qHTS Assay for Rice alpha-Glucosidase at pH 5.0 (AID 997)
# How it was run: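 Rice alpha-glucosidase (4 nM final) with 400 uM 4-methylumbelliferyl-alpha-D-glucopyranoside in citrate buffer pH 5.0, 20 min at room temperature, stopped at pH 10; fluorescence 365/440 nm, compounds 0.7 nM–77 uM, AC50 from Hill fits.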
# [15] = Cytometric Cell-Based qHTS for Inhibitors of the mTORC1 Signaling Pathway in MEF (Tsc2-/-, p53-/-) Cells (AID 2660);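 also: Tsc2 and p53 null MEFs carrying empty vector with compound for 24 h; percent of cells above a phospho-rpS6 to PI ratio cutoff in each well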
# How it was run: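 Readout: Alexa-488 phospho-rpS6 (Ser235/236) intensity divided by PI intensity, thresholded against 7.5 nM rapamycin wells and reported as % positive cells. PI cell count served as the viability measure. Compound exposure was 24 hrs at 37 degree Celsius.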
# [16] = High Content Imaging Cell-Based qHTS for Inhibitors of the mTORC1 Signaling Pathway in MEF (Tsc2-/-, p53-/-) Cells (AID 2666); settings: at 38.3 µM (top of the series);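 also: percent of cells scored positive for phospho-rpS6 Ser235/236 immunostaining by imaging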
# How it was run: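 Cells were plated, dosed with compound after 24 hrs, and incubated another 24 hrs at 37 degree Celsius. Fixed cells were immunostained for phospho-rpS6 Ser235/236 and counterstained, and the normalized signal was scored as % active cells against rapamycin and DMSO controls.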
# [17] = High Content Imaging Cell-Based qHTS for Inhibitors of the mTORC1 Signaling Pathway in MEF Cells (AID 2667);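 also: Tsc2-/- p53-/- MEFs stably re-expressing wild-type Tsc2 exposed 24 h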
# How it was run: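 Immunofluorescence for rpS6 phosphorylation in MEFs of Tsc2-/-, p53-/- background rescued with WT Tsc2. Compound exposure lasted 24 hrs. Inhibition was scored against rapamycin-treated control wells.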
# [18] = biological target: Ubiquitin carboxyl-terminal hydrolase 2 (Homo sapiens) (UniProt O75604); experiment: qHTS Validation Assay for Inhibitors of Ubiquitin-specific Protease USP2a Using CHOP2 as the Reporter (AID 463106)
# How it was run: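 10nM USP2 core + cpd, 30min RT; add 25nM Ub-CHOP2/25nM substrate; 60min RT; FI 485/531nm. Buffer Tris pH 8.0, CaCl2, BME, CHAPS. Norm. to NEM = 100% inhibition; time-zero read flags fluorescent artifacts.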
# [19] = biological target: DNA polymerase III PolC-type (Bacillus subtilis (strain 168)) (UniProt P13267); experiment: qHTS Validation Assay for the Inhibitors of DNA Replication in Gram-Positive Bacteria (AID 485295);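 also: reconstituted holoenzyme with PolC plus beta clamp SSB and primase; PicoGreen fluorescence of double-stranded DNA made on primed circular M13 template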
# Sequence of DNA polymerase III PolC-type (Bacillus subtilis (strain 168)) (P13267 whole entry, looked up): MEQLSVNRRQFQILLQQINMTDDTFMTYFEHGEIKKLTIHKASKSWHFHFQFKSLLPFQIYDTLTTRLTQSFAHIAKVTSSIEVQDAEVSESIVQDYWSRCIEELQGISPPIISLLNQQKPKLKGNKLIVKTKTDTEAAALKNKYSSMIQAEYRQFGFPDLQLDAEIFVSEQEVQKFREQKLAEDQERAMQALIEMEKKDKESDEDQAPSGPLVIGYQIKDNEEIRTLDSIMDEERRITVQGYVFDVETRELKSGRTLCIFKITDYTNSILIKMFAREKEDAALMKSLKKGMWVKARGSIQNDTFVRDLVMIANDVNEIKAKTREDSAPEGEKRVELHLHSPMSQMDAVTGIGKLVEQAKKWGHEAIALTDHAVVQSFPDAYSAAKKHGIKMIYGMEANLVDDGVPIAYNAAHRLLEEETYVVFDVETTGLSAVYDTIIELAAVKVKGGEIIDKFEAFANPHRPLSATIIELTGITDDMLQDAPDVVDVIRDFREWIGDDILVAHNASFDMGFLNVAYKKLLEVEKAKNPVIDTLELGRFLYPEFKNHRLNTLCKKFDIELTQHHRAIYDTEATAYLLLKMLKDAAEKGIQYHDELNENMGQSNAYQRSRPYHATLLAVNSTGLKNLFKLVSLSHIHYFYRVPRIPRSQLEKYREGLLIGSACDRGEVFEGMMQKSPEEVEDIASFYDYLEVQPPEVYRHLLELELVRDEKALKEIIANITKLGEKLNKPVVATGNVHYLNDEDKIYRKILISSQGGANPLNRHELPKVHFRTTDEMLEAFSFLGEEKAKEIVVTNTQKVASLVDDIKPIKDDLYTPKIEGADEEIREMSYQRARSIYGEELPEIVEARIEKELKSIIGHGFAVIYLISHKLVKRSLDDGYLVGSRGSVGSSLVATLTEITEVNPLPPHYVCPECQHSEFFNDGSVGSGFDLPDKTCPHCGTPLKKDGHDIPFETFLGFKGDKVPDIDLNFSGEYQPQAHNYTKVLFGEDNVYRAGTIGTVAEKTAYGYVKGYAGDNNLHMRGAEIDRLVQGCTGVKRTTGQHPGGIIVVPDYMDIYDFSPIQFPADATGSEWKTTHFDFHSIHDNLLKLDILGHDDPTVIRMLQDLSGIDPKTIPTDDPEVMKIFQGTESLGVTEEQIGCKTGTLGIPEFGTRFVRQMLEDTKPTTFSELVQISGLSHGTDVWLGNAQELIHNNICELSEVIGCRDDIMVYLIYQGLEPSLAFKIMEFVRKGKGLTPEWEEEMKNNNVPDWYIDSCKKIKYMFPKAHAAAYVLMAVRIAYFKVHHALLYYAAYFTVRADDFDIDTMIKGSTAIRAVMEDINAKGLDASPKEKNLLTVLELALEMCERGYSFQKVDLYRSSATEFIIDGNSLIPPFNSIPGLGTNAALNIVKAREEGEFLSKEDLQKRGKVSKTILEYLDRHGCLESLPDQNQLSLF
# How it was run: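 Inhibition of DNA synthesis by the reconstituted PolC holoenzyme, monitored through PicoGreen staining of dsDNA formed from ssM13Gori, dNTPs and NTPs, with compound preincubation and room-temperature reaction.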
# [20] = biological target: Tumor susceptibility gene 101 protein (Homo sapiens) (UniProt Q99816); experiment: qHTS Validation Assay for Iinhibitors of HIV-1 Budding by Blocking the Interaction of PTAP/TSG101 (AID 485342; calls by dose curve)
# How it was run: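 Compound wells held the Tsg101 binding domain (10 uM) and a FITC-conjugated PTAP peptide (50 nM) in buffer at pH 7.5 containing 0.15 M NaCl and 0.01% Tween 20; polarization was recorded after 20 min, r.t.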
# [21] = qHTS Validation Assay to Find Inhibitors of Chronic Active B-Cell Receptor Signaling (AID 485345; active = well fitted curve in the direction sought with a large enough effect in the main read-out, with a control signal flat, not every such curve was filed as active)
# How it was run: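 Read-out: ratio of filter-corrected green (IkappaBalpha fusion) to red (native) luciferase signal in doxycycline-induced TMD8 cells after 4 h at 37C. Titration spanned 46 uM–3 nM; Data were normalised to basal cells and 10 uM MG-132 wells.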
# [22] = biological target: Beta-2 adrenergic receptor (Homo sapiens) (UniProt P07550); experiment: qHTS validation assay of beta-arrestin-biased ligands of beta2-adrenergic receptor (AID 485366)
# Sequence of Beta-2 adrenergic receptor (Homo sapiens) (P07550 whole entry, looked up): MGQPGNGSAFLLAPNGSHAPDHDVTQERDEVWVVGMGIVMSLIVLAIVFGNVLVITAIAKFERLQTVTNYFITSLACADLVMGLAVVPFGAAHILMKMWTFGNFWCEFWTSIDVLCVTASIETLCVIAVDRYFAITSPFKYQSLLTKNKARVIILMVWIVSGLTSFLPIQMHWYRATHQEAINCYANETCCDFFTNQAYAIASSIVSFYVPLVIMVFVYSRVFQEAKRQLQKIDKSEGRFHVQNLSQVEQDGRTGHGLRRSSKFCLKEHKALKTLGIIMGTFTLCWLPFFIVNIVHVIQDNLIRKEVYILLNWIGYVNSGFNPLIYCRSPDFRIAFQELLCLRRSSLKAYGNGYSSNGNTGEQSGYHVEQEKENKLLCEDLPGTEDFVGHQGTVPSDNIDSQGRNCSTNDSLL
# How it was run: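 Tango cells (recombinant beta2-AR with recombinant beta-arrestin; recruitment releases tTA driving luciferase) were treated with compounds titrated up to 46 microM for 18 hr at 37 degrees C. Luminescence gave %Activity, and concentration-response curves were curve-classified.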
# [23] = biological target: Thioredoxin reductase 1, cytoplasmic (Rattus norvegicus) (UniProt O89049); experiment: qHTS Assay for Substrates of Mammalian Selenoprotein Thioredoxin Reductase 1 (TrxR1) (AID 488772);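 also: NADPH fluorescence in the first read after selenite addition and not the 8 min delta; a drop in NADPH fluorescence below the no-compound background marks a TrxR1 substrate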
# Sequence of Thioredoxin reductase 1, cytoplasmic (Rattus norvegicus) (O89049 whole entry, looked up): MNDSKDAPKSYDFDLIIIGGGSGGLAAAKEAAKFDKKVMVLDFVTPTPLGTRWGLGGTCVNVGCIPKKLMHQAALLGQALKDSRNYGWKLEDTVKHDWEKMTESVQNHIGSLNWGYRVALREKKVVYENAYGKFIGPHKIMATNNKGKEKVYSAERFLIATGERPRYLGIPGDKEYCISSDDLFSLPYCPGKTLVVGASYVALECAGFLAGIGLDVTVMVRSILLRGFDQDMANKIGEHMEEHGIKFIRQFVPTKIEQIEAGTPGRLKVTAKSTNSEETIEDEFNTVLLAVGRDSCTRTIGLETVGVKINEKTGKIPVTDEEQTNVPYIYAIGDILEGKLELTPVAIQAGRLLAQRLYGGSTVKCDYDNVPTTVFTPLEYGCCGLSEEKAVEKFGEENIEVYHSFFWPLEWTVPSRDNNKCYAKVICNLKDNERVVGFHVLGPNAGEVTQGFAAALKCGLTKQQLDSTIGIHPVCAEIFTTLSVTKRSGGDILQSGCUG
# How it was run: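 Quantitative HTS in Tris-HCl buffer at pH 7.5 with EDTA and Tween-20, using rat TrxR1, 400 uM NADPH and 400 uM selenite (final). A fall in initial NADPH fluorescence relative to background marked substrate behaviour.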
# [24] = biological target: D(1A) dopamine receptor (Homo sapiens) (UniProt P21728); experiment: HTS Assay for Allosteric Agonists of the Human D1 Dopamine Receptor: Primary Screen for Agonists (AID 488981)
# Sequence of D(1A) dopamine receptor (Homo sapiens) (P21728 whole entry, looked up): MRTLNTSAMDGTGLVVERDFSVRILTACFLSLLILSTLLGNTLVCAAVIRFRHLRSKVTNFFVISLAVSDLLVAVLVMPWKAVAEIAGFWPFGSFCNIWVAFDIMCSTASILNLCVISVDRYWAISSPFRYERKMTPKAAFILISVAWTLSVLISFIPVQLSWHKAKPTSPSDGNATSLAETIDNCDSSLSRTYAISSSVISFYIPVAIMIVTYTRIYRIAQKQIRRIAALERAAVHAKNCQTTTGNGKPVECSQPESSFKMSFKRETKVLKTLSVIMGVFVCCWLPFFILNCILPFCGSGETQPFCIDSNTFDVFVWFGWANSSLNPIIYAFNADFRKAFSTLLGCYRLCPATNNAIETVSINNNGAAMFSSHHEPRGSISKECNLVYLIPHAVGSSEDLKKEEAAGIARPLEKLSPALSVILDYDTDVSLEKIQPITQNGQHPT
# How it was run: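 Calcium flux in an inducible, force-coupled HEK293 Trex D1 line (overnight at 30 C): agonist mode is the 180 s kinetic read after compound; potentiator mode is the following 180 s read after dopamine at EC20.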
# [25] = biological target: D(1A) dopamine receptor (Homo sapiens) (UniProt P21728); experiment: HTS Assay for Allosteric Agonists of the Human D1 Dopamine Receptor: Primary Screen for Antagonists (AID 488983);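 also: calcium flux response to an EC80 dopamine challenge measured with no-wash dye; nearly all actives have a fitted effect of over 65% in size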
# How it was run: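 Cells are induced with tetracycline and incubated overnight at 30 C, then loaded with calcium dye for 30 to 90 minutes at room temperature. Compound addition is followed by a 180 s read, then an EC80 dopamine addition and another 180 s read.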
# [26] = Validation screen for small molecules that induce genotoxicity in human embryonic kidney (HEK293T) cells expressing luciferase-tagged ELG1 (AID 493106)
# How it was run: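 Luminescence from an ELG1-luciferase fusion serves as the read-out, rising when genetic stress elevates ELG1 protein. HEK293T reporter cells (2,000 per well) received 23 nL compound, incubated 16 hr at 37 °C, then ONE-Glo for 30 min at room temperature.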
# [27] = biological target: ATPase family AAA domain-containing protein 5 (Homo sapiens) (UniProt Q96QE3); experiment: Validation screen for small molecules that inhibit ELG1-dependent DNA repair in human embryonic kidney (HEK293T) cells expressing luciferase-tagged ELG1 (AID 493107);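 also: cells co-treated with the DNA-damaging agent 5-fluorouridine alongside compound; inhibitors lower the ELG1-luciferase luminescence signal; nearly all actives have a fitted effect of over 70% in size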
# How it was run: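 Luminescence from ONE-Glo, developed 30 min at room temperature, served as read-out of ELG1-luciferase levels. Beforehand, reporter HEK293T cells received 5-fluorouridine plus test compound for 16 hr at 37 °C.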
# [28] = Nrf2 qHTS screen for inhibitors: Validation (AID 493153; active = well fitted inhibition curve with a large enough effect in the main read-out, with a control signal flat, not every such curve was filed as active;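 as to activity change, negative = inhibition: A549 cells with ARE-driven firefly luciferase reporter reporting Nrf2 activity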); settings: viability change: measured here: cytotoxicity max response
# How it was run: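 Luminescence from an ARE-firefly luciferase reporter in A549 cells gives Nrf2 inhibition; an earlier CellTiter-Fluor fluorescent read flags cytotoxicity. Cells in 5% FBS OPTI-MEM received compound dilution series for 18-24 h at 37°C.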
# [29] = qHTS for Inhibitors of Cell Surface uPA Generation: Validation Assay (AID 493164)
# How it was run: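 RAW 264.7 cells (4000/well) were plated overnight, then exposed for 18 h at 37 C, 5% CO2 to compounds in a 7-point 1:5 titration (2.45 nM–38.3 uM final). Intracellular ATP was read by ATP-Lite luminescence.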
# [30] = biological target: Peptidyl-prolyl cis-trans isomerase NIMA-interacting 1 (Homo sapiens) (UniProt Q13526); experiment: qHTS Validation Assay to Find Inhibitors of Pin1 (AID 504536; active = well fitted inhibition curve with a large enough effect in the polarisation, with a control signal flat, not every such curve was filed as active; the % refers to the polarisation)
# How it was run: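 Fluorescence polarization competition: compounds (titration) displace HiFluor-488-labeled Pin1-1b peptide from Pin1 (0.3 uM final) in pH 7.5 HEPES buffer with DTT, 10 min at room temperature; %Activity normalized to no-enzyme wells, curves fitted.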
# [31] = biological target: Phosphoglycerate kinase, glycosomal (Trypanosoma brucei brucei) (UniProt P07378); experiment: qHTS Validation Assay to Find Inhibitors of Phosphoglycerate Kinase (AID 504547)
# Sequence of Phosphoglycerate kinase, glycosomal (Trypanosoma brucei brucei) (P07378 whole entry, looked up): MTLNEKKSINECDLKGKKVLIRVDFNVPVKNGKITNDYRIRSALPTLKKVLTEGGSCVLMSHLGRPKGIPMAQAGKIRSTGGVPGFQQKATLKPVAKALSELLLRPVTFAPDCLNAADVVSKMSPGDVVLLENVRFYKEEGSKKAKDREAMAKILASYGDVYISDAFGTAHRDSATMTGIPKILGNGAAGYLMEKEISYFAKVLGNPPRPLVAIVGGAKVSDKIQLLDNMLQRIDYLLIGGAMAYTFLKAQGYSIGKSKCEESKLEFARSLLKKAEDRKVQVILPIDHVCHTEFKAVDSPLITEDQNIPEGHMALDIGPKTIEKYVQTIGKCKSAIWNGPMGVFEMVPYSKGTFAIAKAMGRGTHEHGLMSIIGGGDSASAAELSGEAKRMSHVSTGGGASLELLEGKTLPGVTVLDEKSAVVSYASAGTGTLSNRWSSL
# How it was run: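 Inhibition of the enzyme is judged by a Kinase-Glo Plus luminescent signal following a one-hour incubation at room temperature. Because 1,3-BPG is unstable, it is made in situ by GAPDH at 100nM final; no-PGK wells define the baseline.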
structure (smiles),measurement,setting,value
CC[N+](CC)(CC)CC,"activity change, negative = inhibition",[1],-0.239% (inactive)
same,Potency,[2],inactive
same,"activity change, negative = inhibition",[3],-10.5% (inactive)
same,Potency,[4],> 46 µM (inactive)
same,Potency,[5],> 46 µM (inactive)
same,Potency,[6],inactive
same,Potency,[7],inactive
same,outcome,[8],inactive
same,Potency,[9],inactive
same,Potency,[10],inactive
same,Potency,[11],inactive
same,outcome,[12],inactive
same,outcome,[13],inactive
same,outcome,[14],inactive
same,outcome,[15],inactive
same,outcome,[16],inactive
same,Potency,[17],inactive
same,Potency,[18],inactive
same,Potency,[19],inactive
same,outcome,[20],inactive
same,outcome,[21],inactive
same,outcome,[22],inactive
same,outcome,[23],inactive
same,outcome,[24],inactive
same,outcome,[25],inactive
same,Potency,[26],inactive
same,Potency,[27],inactive
same,outcome,[28],inactive
same,viability change,[28],-5.41%
same,outcome,[29],inactive
same,Potency,[30],inactive
same,Potency,[31],inactive
